The term residual activity denotes the signal under treatment as a percentage of the control signal.

The text below walks through data of ChEMBL document CHEMBL2218924, “A broad activity screen in support of a chemogenomic map for kinase signalling research and drug discovery” (Biochem J, 2013).

Each structure is given as a SMILES string.

Assay [1] has as its target T1, Muscle, skeletal receptor tyrosine-protein kinase (Homo sapiens) (UniProt O15146).
T1 sequence (whole entry): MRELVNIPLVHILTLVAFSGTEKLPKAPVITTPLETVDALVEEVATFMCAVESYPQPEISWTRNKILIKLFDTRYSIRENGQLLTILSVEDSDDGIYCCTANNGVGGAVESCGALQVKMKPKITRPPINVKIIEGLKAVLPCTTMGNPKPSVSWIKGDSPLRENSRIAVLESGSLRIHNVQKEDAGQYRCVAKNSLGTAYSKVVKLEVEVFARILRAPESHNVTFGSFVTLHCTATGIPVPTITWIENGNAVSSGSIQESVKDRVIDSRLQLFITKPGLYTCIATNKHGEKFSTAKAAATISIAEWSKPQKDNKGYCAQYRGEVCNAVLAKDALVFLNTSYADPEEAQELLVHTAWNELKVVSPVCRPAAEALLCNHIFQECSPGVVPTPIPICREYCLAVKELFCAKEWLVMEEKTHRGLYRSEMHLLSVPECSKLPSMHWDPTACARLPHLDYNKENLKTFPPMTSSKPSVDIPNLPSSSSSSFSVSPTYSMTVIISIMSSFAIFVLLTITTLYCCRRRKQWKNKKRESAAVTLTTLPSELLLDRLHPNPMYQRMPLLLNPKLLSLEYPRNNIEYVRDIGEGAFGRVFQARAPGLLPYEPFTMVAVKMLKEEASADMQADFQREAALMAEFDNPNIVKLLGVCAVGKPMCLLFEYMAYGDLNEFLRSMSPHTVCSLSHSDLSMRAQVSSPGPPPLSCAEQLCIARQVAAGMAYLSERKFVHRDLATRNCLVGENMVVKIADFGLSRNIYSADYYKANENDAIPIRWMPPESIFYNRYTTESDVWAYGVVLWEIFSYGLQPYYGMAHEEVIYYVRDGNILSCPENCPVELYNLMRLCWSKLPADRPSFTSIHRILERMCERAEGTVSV
The following applies: at 10 µM.

In assay [2] the target is T2, Serine/threonine-protein kinase Nek11 (Homo sapiens) (UniProt Q8NG66).
T2 sequence (whole entry): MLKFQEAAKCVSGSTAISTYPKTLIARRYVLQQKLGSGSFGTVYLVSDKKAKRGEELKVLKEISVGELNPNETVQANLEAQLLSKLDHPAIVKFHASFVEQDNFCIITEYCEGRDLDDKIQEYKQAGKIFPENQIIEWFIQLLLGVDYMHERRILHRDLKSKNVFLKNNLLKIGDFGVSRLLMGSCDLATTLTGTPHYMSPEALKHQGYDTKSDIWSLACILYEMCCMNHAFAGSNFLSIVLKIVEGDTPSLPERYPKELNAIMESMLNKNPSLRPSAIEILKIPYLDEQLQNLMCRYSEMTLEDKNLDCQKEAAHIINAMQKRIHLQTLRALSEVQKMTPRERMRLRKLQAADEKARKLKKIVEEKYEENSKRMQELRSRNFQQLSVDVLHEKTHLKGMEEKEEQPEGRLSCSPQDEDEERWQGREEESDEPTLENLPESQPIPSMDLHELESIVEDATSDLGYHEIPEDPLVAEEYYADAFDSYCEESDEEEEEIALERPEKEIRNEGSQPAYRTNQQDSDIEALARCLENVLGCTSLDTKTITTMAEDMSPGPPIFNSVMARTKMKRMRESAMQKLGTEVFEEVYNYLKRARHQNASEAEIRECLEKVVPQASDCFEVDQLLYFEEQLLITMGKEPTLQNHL
The following applies: at 10 µM.

Assay [3] has as its target T3, Serine/threonine-protein kinase Nek3 (Homo sapiens) (UniProt P51956).
T3 sequence (whole entry): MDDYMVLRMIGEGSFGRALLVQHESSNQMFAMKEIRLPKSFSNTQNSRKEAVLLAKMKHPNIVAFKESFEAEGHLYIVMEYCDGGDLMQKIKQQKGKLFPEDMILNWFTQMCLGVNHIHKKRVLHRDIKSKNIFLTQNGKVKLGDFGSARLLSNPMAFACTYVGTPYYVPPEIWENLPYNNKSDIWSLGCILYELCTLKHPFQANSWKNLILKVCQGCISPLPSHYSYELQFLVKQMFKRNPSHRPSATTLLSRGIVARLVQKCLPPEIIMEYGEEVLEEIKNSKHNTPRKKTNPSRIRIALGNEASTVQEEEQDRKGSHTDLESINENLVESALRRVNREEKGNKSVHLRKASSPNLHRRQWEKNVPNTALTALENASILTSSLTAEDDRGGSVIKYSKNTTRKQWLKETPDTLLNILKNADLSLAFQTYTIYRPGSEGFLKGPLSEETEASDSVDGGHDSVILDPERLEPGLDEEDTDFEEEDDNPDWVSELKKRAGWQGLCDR
The settings on record: at 10 µM.

Assay [4] concerns the target Serine/threonine-protein kinase tousled-like 2 (Homo sapiens) (UniProt Q86UE8). The settings on record: at 1 µM.
The target is the same in assay [5]. The settings on record: at 10 µM.
In assay [6] the target is T2, Serine/threonine-protein kinase Nek11 (Homo sapiens). The settings on record: at 1 µM.
Assay [7] deals with T3, Serine/threonine-protein kinase Nek3 (Homo sapiens). The following applies: at 1 µM.
In assay [8] the target is T1, Muscle, skeletal receptor tyrosine-protein kinase (Homo sapiens). The settings on record: at 1 µM.
Assay [9] concerns the target T4, Serine/threonine-protein kinase Nek2 (Homo sapiens) (UniProt P51955).
T4 sequence (whole entry): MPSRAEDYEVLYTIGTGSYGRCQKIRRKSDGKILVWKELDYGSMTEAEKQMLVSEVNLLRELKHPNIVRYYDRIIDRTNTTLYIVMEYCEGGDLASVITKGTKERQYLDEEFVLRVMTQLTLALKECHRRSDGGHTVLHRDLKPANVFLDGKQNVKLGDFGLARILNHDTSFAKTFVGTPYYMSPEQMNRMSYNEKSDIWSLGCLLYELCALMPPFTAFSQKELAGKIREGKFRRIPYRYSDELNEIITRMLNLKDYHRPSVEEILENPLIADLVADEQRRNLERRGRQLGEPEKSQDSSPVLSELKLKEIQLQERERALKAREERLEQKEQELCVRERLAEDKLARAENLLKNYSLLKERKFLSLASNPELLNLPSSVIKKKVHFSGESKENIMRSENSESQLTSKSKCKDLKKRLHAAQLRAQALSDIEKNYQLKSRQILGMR
The settings on record: at 1 µM.

The target in assay [10] is T4, Serine/threonine-protein kinase Nek2 (Homo sapiens). The following applies: at 10 µM.

Sequence of Serine/threonine-protein kinase tousled-like 2 (Homo sapiens) (Q86UE8 whole entry, looked up): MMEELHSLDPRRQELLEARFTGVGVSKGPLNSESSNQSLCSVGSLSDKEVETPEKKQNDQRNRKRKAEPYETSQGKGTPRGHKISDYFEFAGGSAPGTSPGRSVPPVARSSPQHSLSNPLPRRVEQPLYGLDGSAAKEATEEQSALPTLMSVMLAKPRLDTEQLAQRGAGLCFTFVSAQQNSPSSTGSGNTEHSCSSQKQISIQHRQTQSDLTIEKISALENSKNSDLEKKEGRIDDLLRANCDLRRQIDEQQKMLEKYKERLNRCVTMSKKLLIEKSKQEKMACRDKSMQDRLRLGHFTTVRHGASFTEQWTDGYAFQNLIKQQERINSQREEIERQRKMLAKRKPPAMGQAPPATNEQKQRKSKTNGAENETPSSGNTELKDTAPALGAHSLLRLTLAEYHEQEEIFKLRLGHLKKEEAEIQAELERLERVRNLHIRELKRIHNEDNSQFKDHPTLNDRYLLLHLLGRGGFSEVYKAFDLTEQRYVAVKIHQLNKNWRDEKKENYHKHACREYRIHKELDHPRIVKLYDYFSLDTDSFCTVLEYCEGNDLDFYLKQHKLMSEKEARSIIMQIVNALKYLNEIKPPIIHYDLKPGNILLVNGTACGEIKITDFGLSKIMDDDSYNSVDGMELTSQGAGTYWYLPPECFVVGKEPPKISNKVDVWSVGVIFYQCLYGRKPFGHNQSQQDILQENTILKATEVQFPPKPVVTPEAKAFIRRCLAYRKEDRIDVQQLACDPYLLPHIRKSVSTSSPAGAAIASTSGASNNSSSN

`Cc1cc(C)c(/C=C2\C(=O)Nc3ccccc32)[nH]1`: the residual activity in assay [1] was 12%; in assay [2], 98%; in assay [3], 106%; in assay [4], 105%; in assay [5], 62%.

Take `O=c1c(-c2ccc(F)cc2)c(-c2ccncc2)[nH]n1-c1ccc(Cl)cc1`: the residual activity in assay [6] worked out at 81%; in assay [2], 78%.

Turning to `Oc1cccc(-c2nc(N3CCOCC3)c3oc4ncccc4c3n2)c1`, the residual activity came out at 98% in assay [6]; 98% in [2]; 117% in assay [7]; 69% in [3]; 95% in [5].

As for `O=C1Cc2c([nH]c3ccc(Br)cc23)-c2ccccc2N1`, the residual activity in assay [8] was determined as 42%; in [1] it was 3%; in [9], 95%; in assay [10], 80%; in assay [7], 81%; in assay [3], 72%. Besides, the residual activity in [4] was 89%; in assay [5] it was 78%.

Regarding `N#C/C(=C\c1ccc(O)c(O)c1)C(=O)NCc1ccccc1`, the residual activity in assay [6] stood at 103%; in assay [2], 103%; in assay [5], 85%.

Consider `Nc1ncnc2c1cnn2-c1ccccc1`, for which the residual activity in assay [1] worked out at 88%; in assay [6] it was 79%; in assay [2], 88%; in assay [9] it was 83%; in assay [10], 99%; in [3], 91%.

For the molecule `N#C/C(=C1/Nc2ccccc2S1)c1ccnc(NCCc2cccnc2)n1`, the residual activity in [6] is 45%; in assay [2], 6%; in assay [10] it was 82%.

For the molecule `CCCCc1c(-c2ccc(O)cc2)[nH]c2nccnc12`, the residual activity was found to be 81% in assay [8]; 62% in [1]; 80% in assay [6]; 88% in [2]; 88% in [7]; 79% in assay [3]. Moreover, the residual activity was determined as 91% in assay [4] and 80% in assay [5].

Take `CC(C)N(CCC(=O)c1ccc2ccccc2c1)Cc1ccccc1`: the residual activity in assay [8] came to 87%; in [1], 79%; in assay [9], 81%; in assay [10], 88%; in assay [4], 86%; in assay [5], 80%.

As for `COc1cc2ncnc(Nc3cccc(Cl)c3)c2cc1OC`, the residual activity in assay [8] stood at 121%; in [1] it was 101%; in assay [10], 111%; in assay [7] it was 111%; in [4] it was 119%; in [5], 101%.

With `COc1ccc(CNC(=O)Nc2ncc([N+](=O)[O-])s2)cc1`, the residual activity in assay [8] was 68%; in assay [1], 67%; in assay [6], 51%; in assay [2], 66%; in [5] it was 74%.

With `O=c1cc(N2CCOCC2)oc2c(-c3ccccc3)cccc12`, the residual activity in [9] turned out to be 81%.

With `NC(=O)c1ccc(-c2nc(-c3ccc4c(c3)OCCO4)c(-c3ccccn3)[nH]2)cc1`, the residual activity in [6] is 57%; in assay [2], 65%; in [9] it was 95%; in assay [10] it was 91%; in assay [7] it was 85%; in assay [3] it was 93%. In addition, the residual activity is 91% in [4] and 87% in assay [5].

In the case of `Nc1nc(Nc2ccc(S(N)(=O)=O)cc2)nn1C(=O)c1c(F)cccc1F`, the residual activity in assay [1] came to 20%; in assay [6] it was 56%; in assay [9] it was 96%; in assay [10] it was 70%; in assay [3] it was 71%; in assay [4], 68%. In addition, the residual activity in assay [5] was determined as 17%.

Turning to `O=S(=O)(c1cccc2cnccc12)N1CCCNCC1`, the residual activity in assay [10] was found to be 100%.

As to `COc1cc2nccc(Oc3ccc(NC(=O)Nc4cc(C)on4)c(Cl)c3)c2cc1OC`, the residual activity in assay [8] turned out to be 17%; in assay [1] it was 3%; in [6], 77%; in [4], 104%; in assay [5], 100%.

Consider `Nc1ncnc2c1c(-c1ccc(Oc3ccccc3)cc1)cn2C1CCCC1`, for which the residual activity in assay [8] was determined as 83%; in [1], 37%; in assay [6], 102%; in [9] it was 77%; in assay [10], 69%; in [7], 105%. The residual activity came out at 55% in [3], 92% in [4] and 82% in [5].
